Compounds with a hit are over-represented: about 4% of the library has one in this group of screens.
Mtb FBA inh: Mtb fructose-bisphosphate aldolase inhibition; purified M. tuberculosis FBA, fluorescence read-out; AID 588726; 360,000 tested, 2.3% active; P9WQA3; inhibition, % at 1 µM; in the data active means inhibition above about 27%;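 further: 0% = vehicle and 100% = reference inhibitor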
Target sequence (P9WQA3 whole entry, looked up): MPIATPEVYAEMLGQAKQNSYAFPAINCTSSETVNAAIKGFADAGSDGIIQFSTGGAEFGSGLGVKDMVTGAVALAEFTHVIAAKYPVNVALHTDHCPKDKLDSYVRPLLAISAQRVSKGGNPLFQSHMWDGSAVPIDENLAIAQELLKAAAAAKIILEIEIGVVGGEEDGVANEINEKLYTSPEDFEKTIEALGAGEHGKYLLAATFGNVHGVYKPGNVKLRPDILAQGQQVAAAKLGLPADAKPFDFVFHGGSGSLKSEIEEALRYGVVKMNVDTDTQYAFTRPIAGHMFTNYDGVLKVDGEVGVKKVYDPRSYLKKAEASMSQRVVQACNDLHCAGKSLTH
Rv3671c protease: Rv3671c (M. tuberculosis) protease inhibition | P9WHR9 | inhibition, % at 5.96 µM | 320,000 tested, 0.048% active | AID 2606; in the data active means inhibition above about 38%;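 further: extracellular domain of Rv3671c used as enzyme; 0% = enzyme with DMSO and 100% = no enzyme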
Mtb bLac sens: beta-lactam sensitization of Mtb H37Rv; M. tuberculosis H37Rv growth with meropenem, percent inhibition; inhibition, % at 25 µM; 330,000 tested, 0.27% active; AID 434955;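 further: growth measured after seven days incubation then overnight dye step; 0% = bacteria only wells and 100% = bacteria with antibiotic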
RecA splice inh: Mtb RecA intein splicing inhibition | 290,000 tested, 0.75% active | cell-free RecA intein splicing, fluorescence | inhibition, % (test concentration not listed); in the data active means inhibition above about 30%;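 further: 0% = vehicle wells and 100% = reference inhibitor control wells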
GDH-TPI counter: counter-screen for M. tuberculosis FBA inhibitors: GDH-TPI coupled enzymes | GDH-TPI coupled enzyme counterscreen, NADH absorbance | inhibition, % at 4.8 µM | 360,000 tested, 1.2% active | AID 588335; in the data active means inhibition above about 30%;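 further: 0% = DMSO wells and 100% = wells lacking the enzyme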
UGM FP inh: blocks M. tuberculosis UGM enzyme; P9WIQ1; purified UGM, fluorescence polarization probe displacement; inhibition, % at 10 µM; 320,000 tested, 0.06% active; AID 504406; in the data active means inhibition above about 10%, passing the limit was not always enough
GFP chromophore: counter-screen GFP chromophore formation inhibition; shares compounds with RecA splice inh; cell-free GFP chromophore formation, fluorescence; EC50, µM; 2,100 tested, 83% active
* = called active by the depositor; ? = inconclusive; · = no result given. Unless noted, how the calls were made is not given here.

SMILES	Mtb FBA inh	Rv3671c protease	Mtb bLac sens	RecA splice inh	GDH-TPI counter	UGM FP inh	GFP chromophore
O=c1/c(=C/c2ccccn2)sc2n1CN(c1ccccc1)CN=2	-1.4	0.1	11.5	-0.5	23.6	-0.2	·
Cc1[nH][nH]c(=O)c1C(c1cc2c(cc1Br)OCO2)c1c(C)[nH][nH]c1=O	-0.1	-8.9	-3.2	94.7*	1.0	-0.4	0.725*
O=C(N/N=C/C(Br)=C/c1ccccc1)c1ccccc1F	-5.8	-9.3	86.0	1.6	31.9*	0.8	·
O=C(Cc1ccccc1)NC1(O)C(=O)c2ccccc2C1=O	-4.0	-97.3	1.0	66.1*	-21.1	0.4	11*
COc1ccc(C(=O)Nc2ccc(O)c3ccccc23)cc1OC	-0.3	-3.5	-7.2	98.4*	4.6	-1.0	15.2*
C#CC(=O)N(c1cc(OC)ccc1OC)C(C(=O)NC1CCCC1)c1cccs1 (stereo unspecified)	-0.5	5.5	13.1	31.3*	6.6	-0.4	2.94*
CCCC(=O)Nc1cc(OC)c(OC)cc1C(=O)O	-2.6	4.7	6.2	-4.3	-2.9	0.9	·
CC(=O)N1N=C(c2cccc(NS(C)(=O)=O)c2)CC1c1ccc2c(c1)OCO2 (stereo unspecified)	-1.6	-4.8	0.3	·	3.5	0.2	·
COc1ccc(CCNC(=O)c2cc3c(=O)n4ccccc4nc3n(CCN3CCOCC3)c2=N)cc1	23.9	1.6	10.2	-20.4	6.6	1.2	·
O=P(c1ccccc1)(c1ccccc1)C(O)c1cccs1 (stereo unspecified)	0.6	·	·	·	12.4	·	·
O=C(NC(=S)NNC(=O)c1ccccc1O)c1ccco1	5.2	24.8	-2.4	36.3*	30.9*	2.5	>38
NC(=O)c1ccc(NC(=O)COC(=O)c2cc3ccccc3cc2O)cc1	-0.4	-45.0	-1.3	·	12.8	-2.5	·
Cc1ccccc1OCC(=O)N/N=C/c1sc(=O)n(Cc2cccc(C(=O)O)c2)c1Cl	1.2	-7.5	-1.9	7.8	25.8	-0.7	·
CCc1cc2c(COC(=O)c3cccc(S(C)(=O)=O)c3)cc(=O)oc2cc1O	14.2	-6.6	3.2	-2.1	3.8	-1.4	·
CCCSc1cc(NCCOC(=O)CCC)c([N+](=O)[O-])c2nonc12	-3.5	9.3	100.1	60.3*	12.4	1.2	9.9*
CCO/C=C1\C(=O)N(c2ccccc2)C(=O)c2ccccc21	15.4	-6.9	2.4	·	-6.2	-2.6	·
Cc1cccc(Nc2nc(NCc3ccco3)c3ccccc3n2)c1	6.4	34.3	99.7	32.6*	5.8	-2.2	15.2*
CCSC1(SCC)N=C(N)C2(C#N)C(c3ccc(F)cc3)C12C#N (stereo unspecified)	3.2	-2.3	30.6	49.7*	-5.7	-2.3	38.3*
N=c1c(C(=O)NC2CCCC2)cc2c(=O)n3ccccc3nc2n1CCN1CCOCC1	176.3*	6.9	-1.1	-82.2	12.0	1.8	·
O=C1/C(=C/c2ccc(F)cc2)SC(=S)N1CC(=O)N1CCCCC1c1cccnc1 (stereo unspecified)	-1.1	-7.5	74.5	38.0*	19.0	-5.5	>38
CC1=NN(Cc2ccccc2)C(=O)C1	0.5	-202.9	-0.1	89.1*	-7.5	-1.3	7.59*
C#CCOCC1CN(C)C(=O)O1 (stereo unspecified)	4.0	·	·	·	6.2	·	·
O=C1Nc2ccc(S(=O)(=O)NCc3ccco3)c3cccc1c23	26.4	-0.9	10.3	-45.2	6.9	0.5	·
CCOc1cccc(-c2cc(=O)[nH][nH]2)c1	0.3	-102.7	-16.6	96.8*	-6.9	1.9	2.53*
CC(C)(C)OC(=O)NCCc1nnc(S(=O)(=O)Cc2ccc(Cl)cc2Cl)o1	3.7	-0.9	3.5	85.2*	4.3	0.6	>38
COc1ccc(CCC2(C)NC(=O)N(C(C)C(=O)N3c4ccccc4CC3C)C2=O)cc1 (stereo unspecified)	-0.9	1.1	5.1	·	1.3	2.2	·
O=C(Nc1ccc2nc3n(c(=O)c2c1)CCCCC3)c1c(F)ccc([N+](=O)[O-])c1F	1.6	-35.4	79.3	59.6*	1.7	-1.7	24.6*
Cc1nc(SCCC(=O)O)c2cc(-c3ccccc3)sc2n1	2.5	-2.0	0.6	-1.5	14.9	0.2	·
COc1ccc(C(C(=O)NC2CCCCC2)N(C(=O)CCl)c2cccc(Cl)c2)cc1 (stereo unspecified)	-1.3	-11.4	0.8	58.7*	16.1	0.3	?

High-throughput results as filed in PubChem.
